In PubChem BioAssay (NCI):
About 83,000 compounds went through this panel and 20% of them were active in at least one assay; those are over-represented in the sample as a whole.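 For each line, cells grew in 96-well plates with the test compound present at a single concentration for 48 hours.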 Values without a mark were called inactive. Active and inactive are the calls of the source.

Tested on: SK-MEL-28 melanoma
Test: NCI-60 one-dose screen, 48 h (100 = growth as untreated, 0 = no growth, -100 = all killed)
Details: 10 µM
Method: Growth inhibition of the SK-MEL-28 human tumor cell line is measured as a screen for anti-cancer activity. Cells are grown in 96 well plates and exposed to the test compound for 48 hours. Compounds are tested at a single concentration, which is 10^-5 M for most compounds. The reported endpoint is percent growth (GI% or GIPRCNT), where numbers from 0 - 100% represent growth inhibition, and numbers from -100% - 0 represent cell death. For example, a value of 40 represents 60% growth inhibition. A value of 0 means no net growth occurred over the course of the experiment. A value of -40 indicates 40% of cells at the beginning of the experiment died by the end of the experiment. A value of -100 means all cells are dead at the end of the experiment.
NCI-60 Human Tumor Cell Lines Screen was performed using the standard one-dose NCI protocol, which is described in more detail at https://dtp.cancer.gov/discovery_development/nci-60/default.htm.
Compounds with GIPRCNT values below 10 were considered active. Activity score was based on GIPRCNT using the following formula: […]
Score is 0 for GIPRCNT values of 100 or above, 50 for GIPRCNT values of 0, and 100 for GIPRCNT values of -100.

SMILES	growth
COc1ccc(S(=O)(=O)Nc2cc(/C=C\c3cc(OC)c(OC)c(OC)c3)ccc2OC)cc1	48.8%
O=C(NCCc1nccs1)c1cnc2c(S)cccc2c1	30.5%
O=C1/C(=C/c2ccc(O)cc2)CSc2ccc(Cl)cc21	107%
O=C1/C(=C/c2ccc(O)cc2O)N=C2SCCCN12	98.4%
CCn1nc(-c2ccc(C(=O)OC)cc2)nc2c(=O)n(C)c(=O)nc1-2	77.7%
COC(=O)[C@]12CC[C@@H](C)[C@H](C)[C@@H]1C1=CC[C@@H]3[C@@]4(C)C/C(=N\O)[C@H](O)[C@@]5(C)COC(=C45)C[C@@]3(C)[C@]1(C)CC2	-60.3% (active)
O=S(=O)(NCl)c1ccccc1	97.1%
COc1cc(-c2n/c(=C\c3c(O)[nH]c4ccccc34)cc3c2=Nc2ccccc2-3)cc(OC)c1OC	42.8%
COc1ccc(-c2nc(SCC(=O)c3ccc(Br)cc3)[nH]c(=O)c2C#N)cc1	115%
COC(=O)CCCCCCCCC(C)c1ccc(C(C)=O)cc1 (stereo not given)	130%
CNC(=O)c1cc(Oc2ccc(NC(=O)Nc3ccc(Cl)c(C(C)(C)C)c3)c(F)c2)ccn1	34.8%
FC(F)(F)c1ccc(-c2cnc(Br)nc2NC2CCCCCC2)cc1	36.1%
C[C@@H]1C(=O)N(C[C@H](Cc2ccccc2)NC(=O)OCc2ccccc2)[C@]1(Cc1ccccc1)C(=O)OCc1ccccc1	66.9%
Cc1cccc2c(Nc3ccc(NS(C)(=O)=O)cc3)c3ccc([N+](=O)[O-])cc3nc12	-5.65% (active)
COc1ccc(-c2oncc2-c2cc(OC)c3c(c2)OCO3)cc1	37%
O=C(Nc1cccc(Cl)c1)Nc1cc2ncncc2cc1OCc1cccc(F)c1	20.9%
CCOC(=O)c1c(Cl)c2c(n1Cc1cccc(OC)c1)-c1oncc1CC2	34%
C#CCNCCN1C(=O)c2ccc3c4c(ccc(c24)C1=O)C(=O)N(CCNCC#C)C3=O	83.9%
COc1ccc(CCc2nc3cc(-c4c(C)noc4C)ccc3n2CCN2CCOCC2)cc1	33.6%
Cc1nn2c(/C=C3/C(=O)Nc4ccc(Cl)cc43)c(-c3ccccc3)nc2s1	29.2%

SMILES	growth
CCCCc1ccc(NC(=O)N(CCCl)N=O)cc1	101%
COc1ccc(-c2nnc(N3CCN(C(=O)CN4CCN(c5ccc(Cl)cc5)CC4)CC3)nc2-c2ccc(OC)cc2)cc1	86.7%
COc1ccc(C2CC(c3ccc(-c4ccccc4)cc3)=NN2c2ccc(S(N)(=O)=O)cc2)cc1 (stereo not given)	85.4%
CC1(C)Cc2c(cn(Cc3ccccc3)c2-c2ccccc2)-c2oncc21	112%
O=C(O)CNS(=O)(=O)c1ccc(OCCOc2ccc(S(=O)(=O)NCC(=O)O)cc2)cc1	106%
Nc1ccccc1NC(=O)CCCCCCC(=O)Nc1ccc2c(c1)/C(=C/c1ccc[nH]1)C(=O)N2	42.7%
C[N+]1=C(/C=C/c2ccc(I)cc2)C(C)(C)c2ccccc21	84.7%
Nc1ccn([C@@H]2O[C@H](COP(=O)(O)O[C@@H]3C[C@H](n4cc(F)c(=O)[nH]c4=O)O[C@@H]3COP(=O)(O)O[C@@H]3C[C@H](n4cc(F)c(=O)[nH]c4=O)O[C@@H]3COP(=O)(O)O[C@@H]3C[C@H](n4cc(F)c(=O)[nH]c4=O)O[C@@H]3COP(=O)(O)O[C@@H]3C[C@H](n4cc(F)c(=O)[nH]c4=O)O[C@@H]3COP(=O)(O)O[C@@H]3C[C@H](n4cc(F)c(=O)[nH]c4=O)O[C@@H]3COP(=O)(O)O[C@@H]3C[C@H](n4cc(F)c(=O)[nH]c4=O)O[C@@H]3COP(=O)(O)O[C@@H]3C[C@H](n4cc(F)c(=O)[nH]c4=O)O[C@@H]3COP(=O)(O)O[C@@H]3C[C@H](n4cc(F)c(=O)[nH]c4=O)O[C@@H]3COP(=O)(O)O[C@@H]3C[C@H](n4cc(F)c(=O)[nH]c4=O)O[C@@H]3COP(=O)(O)O[C@@H]3C[C@H](n4cc(F)c(=O)[nH]c4=O)O[C@@H]3COP(=O)(O)OCCOCCOCCOCCOCCOCCO)[C@H](O)C2O)c(=O)n1 (stereo not given in full)	52.3%
O=C(N/N=c1/ccoc2cccnc12)N1CCN(c2ncccn2)CC1	48.4%
CCCCOCC(=O)NC(NP(=O)(N(C)C)N(C)C)C(Cl)(Cl)Cl (stereo not given)	125%
Oc1ccccc1-c1nnc(Cn2c(Cc3cccc4ccccc34)nc3ccccc32)o1	103%
COc1cc(OC)cc(N2CCN(C(=O)Nc3nc4cc(F)ccc4nc3OC)CC2)c1	77.1%
CCN(CC)c1ccc(/C=C/C2=[N+](C)c3ccccc3C2(C)C)c(C)c1	9.14% (active)
CCCCN(CCCC)c1ccc(C(=NC(C)CCCN(CC)CC)c2ccc(N(C)C)cc2)cc1 (stereo not given)	-72.1% (active)
O=C(Nc1ccc(CN2CCOCC2)cc1)c1ccc(-c2cc(Cl)ccc2Cl)o1	41.4%
N#CC1C=Cc2c(ccc3ccccc23)N1C(=O)c1ccccc1 (stereo not given)	48.9%
Cc1ccccc1[P+](Cc1ccccc1)(c1ccccc1)c1ccccc1	27.3%
C=C[C@]1(C)C=C2C(=O)[C@@]3(O)OC(=O)[C@@]4(CCCC(C)(C)[C@H]34)[C@@]2(O)CC1	-98.8% (active)
O=C(COc1ccc(-c2nc3ccccc3[nH]2)cc1)N=Nc1c(O)[nH]c2ccccc12	99.7%
Cn1c(N)c(N=Cc2ccccc2)c(=O)n(C)c1=O	110%
